Experimental data taken from PubChem BioAssay AID1053117 (Broad Institute, 2014).
Results with a measured potency or affinity are listed apart. Calls of active or inactive are those of the source.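 The calls were made as follows: active = compounds lowering cell ATP signal with a fitted half-effect dose at most twice the top valid dose; inconclusive = flat curve with 30 to 70% signal loss, or bad fit; inactive = wrong direction, flat within 30%, or weaker than limit.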

Assay: HEK293 cell cytotoxicity, dose response, cytotoxicity control, cherry-picks, set 5 (AID 1053117);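 also: more negative means greater loss of ATP signal and more cytotoxicity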
Details: HEK293T viability, CellTiter-Glo ATP luminescence, 72 h; series mostly up to 26 µM

Structure (SMILES) | outcome
COc1ccccc1CC(=O)OC(C)C(=O)Nc1ccc(S(=O)(=O)N2CCCCC2)cc1 (stereo not drawn) | inactive
Cc1ccc(S(=O)(=O)N2CC[C@@H]3[C@H]2c2cc(-c4cccc(C(=O)N(C)C)c4)ccc2N[C@@H]3CO)cc1 | inactive
C[C@H]1CN([C@@H](C)CO)C(=O)c2cc(NC(=O)CCCN(C)C)ccc2O[C@@H]1CN(C)Cc1ccc(-c2ccccc2)cc1 | inactive
CN1c2ccc(-c3ccccc3)cc2[C@@H]2[C@@H](CCN2C(=O)CN2CCOCC2)[C@@H]1CO | inactive
COc1ccc(C)cc1N(CC(=O)Nc1cccc(N(C)S(C)(=O)=O)c1)S(C)(=O)=O | inactive
CN1c2ccc(-c3ccccc3)cc2[C@@H]2[C@@H](CCN2C(=O)CN2CCOCC2)[C@H]1CO | inactive
S=C(NCC1CCCO1)Nc1ccc(Cl)cc1Cl (stereo not drawn) | inactive
NC(=O)C1=C[C@H](c2coc3ccccc3c2=O)C[C@H](OCCCCO)O1 | inactive
Cc1ccc([N+](=O)[O-])cc1NC(=O)CN(C(=O)c1ccccc1Cl)C1CCCCC1 | inactive
C[C@H](CO)N1C[C@H](C)[C@H](CN(C)C(=O)Nc2cccc3ccccc23)Oc2c(NC(=O)Nc3ccc(C(F)(F)F)cc3)cccc2C1=O | inactive
Cn1cc([N+](=O)[O-])c(C(=O)Nc2cc(Oc3ccccc3)cc([N+](=O)[O-])c2)n1 | inactive
CSc1ccccc1C(=O)C1CCCN(C(=O)CCc2cccnc2)C1 (stereo not drawn) | inactive
COc1ncccc1C(=O)NC1CCCc2c1cnn2-c1ccc(C)c(C)c1 (stereo not drawn) | inactive
CCOc1ccccc1NC(=O)c1c(NC(=O)CCC(=O)O)sc2c1CCCCC2 | inactive
COc1cccc(-c2ccc3c(c2)[C@@H]2[C@@H](CCN2S(=O)(=O)c2cccc(OC)c2)[C@@H](CO)N3)c1 | inactive
C[C@H](O)C#Cc1ccc2c(c1)O[C@H](CN(C)C)[C@@H](C)CN([C@H](C)CO)S2(=O)=O | inactive
O=C(Nc1cc(Sc2nc3ccccc3s2)cc([N+](=O)[O-])c1)c1ccccc1F | inactive

Structure (SMILES) | outcome
N#C[C@@H]1[C@@H](c2ccccc2C2=CCCCC2)[C@H](CO)N1S(=O)(=O)c1ccccc1 | inactive
C[C@@H]1CN([C@H](C)CO)C(=O)c2cc(-c3ccccc3)cnc2O[C@@H]1CN(C)C(=O)c1cccc(F)c1 | inactive
CS(=O)(=O)N1CCN(c2ccc(NC(=O)c3ccc([N+](=O)[O-])o3)cc2)CC1 | inactive
COCC(=O)Nc1ccc2c(c1)C(=O)N(C)[C@@H]1CC[C@@H](CC(=O)NCc3ccccc3Cl)O[C@@H]1CO2 | inactive
O=C(c1cccnc1)N1C[C@@H]2[C@H](c3ccccc31)[C@@H](CO)N2CC1CCCC1 | inactive
C[C@@H]1CN([C@H](C)CO)C(=O)c2cc(NC(=O)CCCN(C)C)ccc2O[C@@H]1CN(C)Cc1ccc(-c2ccccc2)cc1 | inactive
CCN(Cc1ccncc1)C(=O)c1ccc2c(c1)S(=O)(=O)c1ccccc1C2=O | inactive
C[C@H]1CN([C@@H](C)CO)C(=O)c2cc(NC(=O)C3CCCCC3)ccc2O[C@H]1CN(C)Cc1ccc(-c2ccccc2)cc1 | inactive
Cc1c(NC(=O)c2ccc3nsnc3c2)cccc1[N+](=O)[O-] | inactive
COCC(=O)Nc1ccc2c(c1)C(=O)N(C)[C@H]1CC[C@H](CC(=O)NCc3ccccc3Cl)O[C@@H]1CO2 | inactive
CC(C)Cc1nnc(NC(=O)CSc2nc(N)cc(=O)[nH]2)s1 | inactive
C[C@H](O)C#Cc1ccc2c(c1)O[C@@H](CN(C)C)[C@H](C)CN([C@@H](C)CO)S2(=O)=O | inactive
O=C(C[C@@H]1C[C@@H]2c3cc(NC(=O)c4ccc5c(c4)OCO5)ccc3O[C@@H]2[C@@H](CO)O1)NCc1ccc(Oc2ccccc2)cc1 | inactive
CCOC(=O)c1nnn(-c2ccc(OC)cc2)c1N | inactive
O=C(OCC(O)C(O)COC(=O)c1ccccc1)c1ccccc1 (stereo not drawn) | inactive
O=C(Nc1ccccc1F)N1C[C@@H]2[C@H](c3ccccc31)[C@@H](CO)N2C(=O)C1CC1 | inactive
